# Bioassay records deposited in PubChem BioAssay by National Center for Advancing Translational Sciences (NCATS).
# Tau fluor cs: counter-screen for tau fibril formation inhibitors; tau K18 P301L Alexa594 fluorescence, heparin fibrillization; 280,000 tested, 0.93% active; Potency, µM (series often up to 57.7 µM), without a hit: at the highest dose activity change, negative = decrease; note: nearly all actives have a fitted effect of over 55% in size
#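 Human K18 P301L tau (15 uM unlabeled plus 0.24 uM Alexa 594-labeled, final) in 100 mM sodium acetate pH 7 was mixed with compound and 20 uM heparin and incubated 6 hr at 37 C.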
# PLK1 PBD block: blocks phosphopeptide binding to human PLK1 polo-box domain; P53350; Plk1 PBD binding of FITC phosphopeptide, fluorescence polarization; Potency, µM, for the others: max response, negative = inhibition, hits mostly inhibitors; 360,000 tested, 2.8% active; AID 720504; note: series mostly up to about 57 µM; nearly all actives have a fitted effect of over 65% in size
# Sfp inh: Sfp phosphopantetheinyl transferase inhibition | Q9F4F7 | Biochemical Sfp PPTase activity, qHTS | Potency, µM, without a hit: largest response in the series, negative = inhibition, hits mostly inhibitors | 310,000 tested, 3.5% active;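 note: the enzyme is Sfp with the accession as filed and its product quenches rhodamine fluorescence; 0% = enzyme reaction without inhibitor and -100% = no enzyme wells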
#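 Fluorescence-quenching assay: 15 nM Sfp-PPTase preincubated 15 min at room temperature with compound, then 5 uM rhodamine-CoA and 12.5 uM BHQ-2-labelled YbbR peptide added. Fluorescence (ex 525/em 598 nm) read at start and after 30 min; difference gives rate.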
# VDR inh: inhibitors of human vitamin D receptor | P11473 | VDR-SRC2-3 peptide fluorescence polarization, 2 h | Potency, µM, for inactives: max response, negative = inhibition, usual class: inhibitors | 400,000 tested, 0.93% active | AID 504847
# Target sequence (P11473 whole entry, looked up): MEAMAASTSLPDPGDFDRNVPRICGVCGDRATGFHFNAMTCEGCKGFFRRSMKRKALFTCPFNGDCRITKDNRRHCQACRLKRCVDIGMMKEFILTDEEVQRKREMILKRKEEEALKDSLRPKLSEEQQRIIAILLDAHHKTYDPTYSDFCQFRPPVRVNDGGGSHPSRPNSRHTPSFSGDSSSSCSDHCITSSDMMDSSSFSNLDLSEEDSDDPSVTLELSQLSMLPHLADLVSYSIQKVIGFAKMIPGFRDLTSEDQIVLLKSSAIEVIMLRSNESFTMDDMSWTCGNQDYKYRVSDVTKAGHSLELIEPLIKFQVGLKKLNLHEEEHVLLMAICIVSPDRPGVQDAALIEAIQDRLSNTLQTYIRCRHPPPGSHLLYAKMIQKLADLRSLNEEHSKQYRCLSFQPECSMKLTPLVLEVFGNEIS
#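 Signal is fluorescence polarization, reporting how far test compounds block the interaction of VDR with the SRC2-3 coregulator peptide after a 2 h room-temperature incubation.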
# Tau fibril FP: tau fibrillization inhibition (FP) | P10636 | K18 P301L tau heparin fibrillization, Alexa594 FP, 6 h | Potency, µM (titrated, usually from 57.7 µM), without a hit: at the highest dose activity, negative = inhibition, most hits filed as inhibitors | 280,000 tested, 0.39% active | AID 1468; note: nearly all actives have a fitted effect of over 55% in size
# Target sequence (P10636 561-689 P618L limits assumed): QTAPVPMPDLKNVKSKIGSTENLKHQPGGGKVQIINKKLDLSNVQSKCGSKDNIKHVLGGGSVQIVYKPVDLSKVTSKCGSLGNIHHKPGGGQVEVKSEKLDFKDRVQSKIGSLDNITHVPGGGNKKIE
#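 Heparin (20 uM) drove fibril formation of recombinant tau K18 P301L, 15 uM unlabeled with 0.24 uM Alexa 594 label, for 6 hr at 37 C in 100 mM sodium acetate pH 7. Fluorescence polarization (555/632 nm) read 1 hr after 30 uM ThT.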
# Tau ThT inhib: blocks human tau fibril formation measured by thioflavin T; P10636; recombinant tau K18 P301L (four-repeat tau fragment), heparin-induced fibrillization, ThT fluorescence; Potency, µM (highest dose often 57.4 µM), inactives show at the highest dose activity, negative = inhibition, most hits filed as inhibitors; 270,000 tested, 2.1% active; note: nearly all actives have a fitted effect of over 55% in size
#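 K18 P301L tau (15 uM + 0.24 uM Alexa 594-tagged), heparin 20 uM, NaOAc pH 7, 6 h 37 C; ThT 30 uM, 1 h RT, ex 450/em 510 nm.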
# The depositor's hits bear a star; ? = inconclusive; / = no result given; [ ] = dose if it differs, or a comment. In the library only some 6% were active in any assay of this set; here they are far more common. Calls come from the whole dose curve; as a rule, active = well fitted curve in the direction sought with a large enough effect; inconclusive = small, poorly fitted or top-dose-only effect, or another doubt; inactive = no such curve, though single readings can be large; an effect the other way counts as inactive or inconclusive. Unless noted, % is set by controls: 0 for no effect and ±100 for the full control effect; potency is the fitted concentration of half-maximal effect.
SMILES,Tau fluor cs,PLK1 PBD block,Sfp inh,VDR inh,Tau fibril FP,Tau ThT inhib
CNc1ccnc(-c2cccc(NS(C)(=O)=O)c2)n1,/,/,25%,-1%,/,/
CCCC[C@@H]1Cc2[nH][nH]c(=O)c2[C@H](c2ccc(C(C)C)cc2)O1,/,9.5µM*,/,/,/,/
O=C(CN1CCOc2ccccc21)NCc1ccco1,-8%,-14%,?,-7%,-9%,?
O=C1NC(=S)S/C1=C\C=C\c1ccc([N+](=O)[O-])o1,-36%,21µM*,45µM*,16%,-48%,/
C/C(CC(=O)NCc1ccccc1)=N\NC(N)=S,-7%,?,45µM*,-11%,-1%,-9%
Cc1ccc(C(=O)NC(=S)N(C)C2CCCCC2)cc1,/,2%,-1%,2%,/,/
COc1ccc(-c2cc(C(F)(F)F)nc(SCC(=O)Nc3ccc4c(c3)OCO4)n2)cc1,-24%,-8%,-16%,-2%,-5%,2%
CCOC(=O)c1c(/N=C/N(C)C)sc(/C=N/Nc2ccccc2)c1-c1ccccc1,?,24µM*,2%,-20%,?,-17%
CCOc1ccccc1NC(=O)NNC(=O)CCc1ccc(OC)cc1,/,2%,10%,-8%,/,/
Cc1ccc(C(=O)O)cc1-c1ccc(/C=C2/NC(=O)N(c3ccccc3)C2=O)o1,-27%,?,22µM*,-1%,-14%,28µM*
Cc1[nH]nc2c1C(=O)CCC2,-5%,7.5µM*,14%,-4%,-5%,0%
CCc1cc(-c2n[nH]c(C)c2Oc2ccc(C(C)C)cc2)c(O)cc1O,7.1µM*[quencher],-3%,26%,20%,?,28µM*
CCOC(=O)CN1C(=O)S/C(=C/c2cccc([N+](=O)[O-])c2O)C1=O,-23%,-29%,8%,7%,4%,13µM*
CC1(OC(=O)c2cccs2)C(=O)C=C2C=C3CCCN3C=C2C1=O (stereo not drawn),-23%[11.6 µM],?,-4%,?,?,5µM*
O=C(/C=C/c1ccco1)N(Cc1cccc(Cl)c1)C1CCS(=O)(=O)C1 (stereo not drawn),-19%,-29%,32µM*,-13%,?,?
CC(NC(=O)c1ccc(NC(=O)c2nsc3ccccc23)cc1)c1ccccc1 (stereo not drawn),-14%,/,/,16%,-18%,12%
COc1ccc(OCC(=O)Nc2cc3oc4ccccc4c3cc2OC)cc1,-3%,-1%,?,-29%,-1%,-12%
CCC1CN(C(=O)N2CCC(C(=O)NCCc3ccc(Cl)cc3)CC2)c2ccccc2O1 (stereo not drawn),5µM*[quencher],/,/,9%,12%,-4%
O=C(Nc1ccccc1Cl)C(Cl)C(=O)c1ccccc1 (stereo not drawn),5%,1.7µM*,13%,-11%,0%,-2%
CC(=O)Nc1ccc(NC(=O)Nc2ccccc2)cc1,/,5%,-1%,-6%,/,/
COc1cccc(CNS(=O)(=O)c2ccccc2Br)c1OC,/,19µM*,/,?,/,/
COc1ccc(-c2n[nH]c(=S)n2-c2cc(OC)ccc2OC)cc1,0%,-2%,79µM*,3%,-4%,-2%
O=C1NC(c2cc(Cl)cc([N+](=O)[O-])c2O)Nc2ccccc21 (stereo not drawn),-29%,?,12%,-13%,6%,7.1µM*
COCC(=O)Oc1c(Sc2ccccc2[N+](=O)[O-])c(C)nn1C(C)(C)C,-12%,12µM*,?,-22%,-2%,-15%
FC(F)(F)c1cc(NC(=S)Nc2ccc3cc4ccccc4cc3c2)cc(C(F)(F)F)c1,?,/,-25%,22µM*,1%,?
SMILES,Tau fluor cs,PLK1 PBD block,Sfp inh,VDR inh,Tau fibril FP,Tau ThT inhib
CCCCOc1c(Br)cc(/C=C2\N=C(C)OC2=O)cc1OCC,-7%,-26%,11%,?,0%,-12%
CCC(=O)C1=C(c2cccc([N+](=O)[O-])c2)N(C(=O)CC)n2c(nnc2-c2ccccc2)S1,?,/,/,4%,-2%,?
Cn1c(-c2ccccc2)c(C(=O)CCl)c2ccccc21,-9%,?,-28%,71µM*,6%,?
Cc1ccc(N=C2NC(=O)S/C2=C\c2ccco2)cc1,1%,-20%,35µM*,5%,-2%,0%
CC(=O)Oc1ccc(C(=O)[C@H]2[C@H]3C(=O)N(c4ccc(C)cc4C)C(=O)[C@H]3[C@@H]3C=CC=NN32)cc1,?,-17%,50µM*,8%,?,?
CC(=O)Nc1ccc(NC(=O)c2ccc3c(c2)N(Cc2cccc(Cl)c2)C(=O)c2ccccc2S3(=O)=O)cc1,?,/,/,2%,16µM*,-11%
COCCNC(=O)c1cccc(OC2CCN(Cc3ccc(OC(F)F)cc3)CC2)c1,/,-15%,15%,8%,/,/
CC(C)(C(=O)N1CCC1(C)C(=O)NS(=O)(=O)c1cccc(C#N)c1)c1ccccc1 (stereo not drawn),/,2%,/,/,/,/
Nc1nonc1-c1nc2ccccc2n1CC(=O)N/N=C/c1ccc(-c2cccc(C(=O)O)c2)o1,-10%,?,1µM*,10%,-11%,?
Cc1ccc(CN(C(=O)c2ccc([N+](=O)[O-])cc2)C2CCS(=O)(=O)C2)o1 (stereo not drawn),/,3.8µM*,10%,?,/,/
CCCC[C@@H]1C=C(C(=O)O)[C@H](c2ccc(CC)cc2)N1S(=O)(=O)c1ccc(C)cc1,/,-26%,/,-12%,/,/
NC(=O)SCC(=O)Nc1ccccc1C(=O)O,-17%,-13%,18µM*,79µM*,?,22µM*
Cc1cc(=O)[nH]c(SCC(=O)NC(c2ccccc2)c2ccccc2)n1,-1%,-13%,12%,-10%,3%,-2%
CCSC1(SCC)N=C(N)C2(C#N)C(c3ccccc3)NC(C)=C(C)C12C#N (stereo not drawn),0%,-9%,29%,14%,5%,-2%
COc1cccc(Nc2ncc3nc(-c4cccs4)c(=O)n(C[C@H]4CCCO4)c3n2)c1,/,/,-3%,10%,/,/
COc1cccc(CNC(=O)CC(c2ccc(C)cc2)N2Cc3ccccc3C2=O)c1 (stereo not drawn),-7%,/,/,7%,6%,-3%
COC1CCC(C(=O)c2ccc3nc4c(cc3c2)CCCO4)CC1 (stereo not drawn),-8%,/,7%,/,-8%,-10%
O=C(O)C(=O)/C(=C\c1ccccc1)c1ccc2ccccc2n1,-12%,-6%,-1%,13%,-3%,?
O=C(Cn1nc(CNc2ccc(Br)cc2)[n+]2c1CCCCC2)c1ccc([N+](=O)[O-])cc1,-22%,-16%,56µM*,-18%,6%,?
Cc1ccc(CNC(=O)Cn2ccc3cc(S(=O)(=O)N4CCCC4)ccc32)o1,/,-26%,50µM*,-4%,/,/
